In PubChem BioAssay (NCI):
The panel holds about 79,000 compounds, 15% with a hit somewhere; the sample as a whole holds those more often. Values without a mark were called inactive. The source made the active and inactive calls. Rule as the data show it: active = growth inhibition above about 70%; inactive = the rest.

How the values were obtained:
[1] = NCI Yeast Anticancer Drug Screen. Data for the rad50 strain (AID 155);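 also: 0% = growth of vehicle-only cultures of the same strain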; conditions: S. cerevisiae rad50 strain growth inhibition; at 50.0 µM; stronger effect = higher value
In short: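 Genetically altered yeast (DNA repair pathway); compound treatment; growth inhibition vs vehicle ctrl.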

[2] = NCI Yeast Anticancer Drug Screen. Data for the mec2-1 strain (AID 157); conditions: S. cerevisiae mec2-1 strain, at 50.0 µM, stronger effect = higher value
In short: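 Using mec2-1 yeast: add compound, measure growth, express inhibition versus vehicle-treated cultures.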

[3] = NCI Yeast Anticancer Drug Screen. Data for the sgs1 mgt1 strain (AID 161);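 also: 0% = growth of cultures given vehicle only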; conditions: S. cerevisiae sgs1 mgt1 strain, at 50.0 µM, stronger effect = higher value
In short: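 Growth of a repair-deficient yeast mutant was monitored after compound treatment and expressed as inhibition relative to vehicle-treated cultures.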

[4] = NCI Yeast Anticancer Drug Screen. Data for the cln2 rad14 strain (AID 165);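 also: 0% = growth equal to vehicle treated cultures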; conditions: S. cerevisiae cln2 rad14 strain, at 50.0 µM, stronger effect = higher value
In short: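 Yeast strain cln2 rad14, bearing defects in cell cycle control and DNA repair, serves as the test system; values reflect growth inhibition compared with vehicle.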

[5] = NCI Yeast Anticancer Drug Screen. Data for the bub3 strain (AID 167); conditions: S. cerevisiae bub3 mutant strain, at 50.0 µM, stronger effect = higher value
In short: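 Yeast carrying a defined mutation is treated with each compound, and growth is compared with that of vehicle-exposed cells to give inhibition.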

[6] = NCI Yeast Anticancer Drug Screen. Data for the mlh1 rad18 strain (AID 175); conditions: S. cerevisiae mlh1 rad18 strain growth inhibition; at 50.0 µM; stronger effect = higher value
In short: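 Steps: expose repair-defective yeast to compound; measure growth; express inhibition against vehicle-treated controls.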

SMILES	growth inhibition [1]	growth inhibition [2]	growth inhibition [3]	growth inhibition [4]	growth inhibition [5]	growth inhibition [6]
CC/C(=N\N=C(/CC)c1cccs1)c1cccs1	25.5%	-6.4%	-10.7%	3.35%	13.1%	-3.75%
O=C1NC(Nc2ccccc2)=NC(C(F)(F)F)(C(F)(F)F)N1	-1.5%	1.1%	36%	32.5%	39.6%	-8%
Cc1cccc2c1C(=O)C1(Cc3ccccc3C1=O)C2 (stereo unspecified)	-13.4%	-6.95%	-15.1%	-5.15%	2.4%	-3.2%
CN1C(C(=O)Nc2nccs2)=C(O)c2ccccc2S1(=O)=O	2.15%	7.35%	19.9%	-11.2%	7.05%	21.6%
O=c1cc(-c2ccccc2Cl)[nH]c2cc3c(cc12)OCO3	14.1%	-26.3%	21.9%	-6.95%	12.6%	-39.8%
OC1CC2c3ccccc3C1c1cccc[n+]12 (stereo unspecified)	16.2%	-9.85%	-4.1%	-38.7%	4.65%	14.7%
BrC1c2ccccc2-c2nc3ccccc3nc21 (stereo unspecified)	11.2%	4.6%	1.6%	56.2%	17.1%	29.9%
O=Cc1ccc(N2CCCCC2)cc1	4.05%	7.95%	-13.2%	-24.2%	-8.25%	-4.45%
Nc1ccc(S(=O)(=O)NC2C(O)OC(CO)C(O)C2O)cc1 (stereo unspecified)	15.6%	-16.2%	6.65%	-21.6%	9.7%	28.4%
C/C=C\C=C\C(=O)O	-30.4%	-17%	-38.3%	4.3%	-19.8%	-31.9%
C=CCn1c(=S)sc2c(C(=O)OCC)c3c(C)cc(C)cn3c2c1=O	-18.1%	-56.5%	-60%	-5%	-34.7%	-37.9%
S=C(NCc1ccncc1)Nc1ccccc1Cl	2.75%	-0.5%	-4.7%	12.7%	6.1%	9.55%
Cc1cc(C)c(N)c(C)n1	-14.8%	-9.6%	-22.1%	-1.25%	1.1%	11.9%
C=C1C(=O)[C@@]23CC1C(O)[C@@H](OC(C)=O)[C@@H]2C1(C)C(OC(C)=O)C[C@@H](OC(C)=O)C(C)(C)[C@@H]1C[C@H]3OC(C)=O (stereo partly specified)	16.1%	11.9%	14%	22.4%	2.05%	0.15%
COC(=O)C(=O)c1c(C(=O)OC)nc2[nH]n(-c3ccccc3)c(=O)c2c1Cc1ccccc1	-5.85%	1.05%	1.6%	-45.9%	-37.5%	8.25%
COc1ccc(Cc2nc3c([nH]2)c(=O)n(C)c(=O)n3C)cc1	-0.05%	-14.1%	0.05%	-50.8%	1.2%	1.2%
O=C1c2ccccc2C(=O)C2C1C(c1ccccc1)N(c1ccccc1)C2c1ccccc1 (stereo unspecified)	-16.4%	-1.55%	-7.1%	5.75%	2.65%	-3.1%
CCCC(=O)Nc1cn(COC)c(C(=O)N2C[C@H]3C[C@@]34C2=CC(=O)c2[nH]cc(C)c24)n1	49.9%	22.1%	56%	19.9%	40.8%	58.8%
Nc1nc2c(ncn2CC2CCOC2=O)c(=O)[nH]1 (stereo unspecified)	-19.1%	-17.9%	-18.7%	4.4%	-5.85%	-14.8%
Cc1c(CN(C)C)ccc2ccccc12	-6%	-6.05%	3.95%	-34.4%	0.6%	-8.95%
CC(C)(C)OC(=O)NCS(=O)(=O)N(Cc1ccccc1)Cc1ccccc1	91.8% (active)	89% (active)	51.7%	82.6% (active)	79.4% (active)	89.7% (active)

SMILES	growth inhibition [1]	growth inhibition [2]	growth inhibition [3]	growth inhibition [4]	growth inhibition [5]	growth inhibition [6]
CC1(C)N=C(c2ccccc2)SC1(C)C	-13.6%	-12.2%	-21.8%	-49.4%	1.65%	-36.5%
CCc1n[nH]c(=O)n1NC(=O)/C=C\C(=O)O	-12.2%	-16.1%	-23.9%	-17.7%	-10.7%	-25.5%
CC(=O)Nc1nc(NC(C)=O)c2[nH]c(CO)nc2n1	-4.2%	-10.4%	-11.8%	-33.6%	-61.3%	-11.7%
CCC1(CCCCCBr)OCCO1	13.9%	12.6%	19.6%	10.2%	14.8%	7.9%
O=C(c1ccccc1Br)C(F)(F)F	-2.6%	-19.5%	-18.4%	-17.5%	-43.9%	-3.8%
COC1/C=C/C(C)C(C(C)C(OC)C(C)CCC(=O)C(C)C(C/C=C/N(C)C=O)OC)OC(=O)/C=C/C=C(\C)CC(OC)C(OC)C2=CC(=O)O[C@@H](C(C)C(OC)CC(OC)/C=C/C(C)C(O)C1)[C@H]2O (stereo partly specified)	86.8% (active)	90.2% (active)	90% (active)	89.8% (active)	87.7% (active)	91% (active)
O=C(c1nc2cc([N+](=O)[O-])ccc2[nH]c1=O)C(O)c1ccco1 (stereo unspecified)	-8.65%	-25.4%	-25.2%	13.9%	-35%	-6.35%
CC(=O)Nc1ccc(S(=O)(=O)N/N=C\CC(C)C)cc1	-19.4%	-14.2%	-26.2%	-6.95%	-46%	-27.2%
C=C1CC/C=C(\C)CCC2C1CC2(C)C (stereo unspecified)	-5.1%	-17.1%	1.9%	12.2%	21.1%	10.9%
CC(C)(C)CC(C)(O)C(=O)O (stereo unspecified)	6.9%	-18.9%	-15.8%	-1.45%	-13.5%	-3.55%
CCC(=O)OC1CCC2(C)C(=CCC3C2CCC2(C)C(C(C)CCCC(C)C)CCC32)C1 (stereo unspecified)	3.1%	7.6%	-20.6%	4.45%	-0.8%	-12.2%
O=C1OCCC2(CCN(Cc3ccccc3)CC2)O1	11.2%	9.35%	25.4%	-0.3%	-1.45%	24.3%
COC1N(c2ccccc2)CCN1c1ccccc1	3.05%	6.1%	-23.2%	4.75%	5.55%	8.3%
COC(=O)c1ccccc1NC(=O)c1cccc(Cl)c1	20.9%	6.85%	20.6%	16%	30.4%	23.7%
CC1=Nc2cc(C)c(C)cc2N2C1=CC1=C(C(=O)c3cc4ccccc4cc3C1=O)C2C (stereo unspecified)	16%	9.8%	16.2%	23.1%	-3.85%	23.6%
CCCCN(C=O)CCCC	20.7%	17.3%	17.4%	9.45%	4.75%	3.7%
Cc1ccc(N=Nc2c(C)nc(N)nc2C)cc1	7.5%	13.9%	-12.7%	-2.85%	12.1%	-6.55%
COc1ccc(NC(=O)Nc2ccc(NC(C)=O)cc2)c(OC)c1	-6%	-18.2%	14.5%	7.65%	17.1%	10.7%
Cc1ccc(NS(=O)(=O)c2ccc(F)cc2)cc1Cl	99.7% (active)	99.3% (active)	99.7% (active)	99.3% (active)	99.6% (active)	99.8% (active)
Cn1nnc2c1C(=O)c1ccccc1C2=O	0.6%	-14%	29.4%	-50.3%	-8.5%	-0.7%
